# From ChEMBL document CHEMBL4513216, “Probing the Open Global Health Chemical Diversity Library for Multistage-Active Starting Points for Next-Generation Antimalarials” (ACS Infect Dis, 2020)
# The whole screen tested about 69,000 compounds, of which about 8,600 (12%) showed an effect of 50% or more. Many of the other results were omitted from the sample, so strong results are more common in it than they were.
# Tested on: Plasmodium berghei
# Experiment: Screen against P. berghei liver stage (PbLuc), transformed with Luciferase, at 10uM
# Format: functional, HepG2
# Details: tested at 10 uM
row,Structure (SMILES),INHIBITION [%]
1,COc1c(F)cc(-c2cn(CCn3c(C)cc(C)nc3=O)nn2)cc1Cl,-4.68
2,CC(NC(=O)c1cccs1)(C(N)=O)c1cccc(C(F)(F)F)c1 (stereo unspecified),62
3,Cn1c(C(F)(F)F)nn(CCNC(=O)Nc2ccccc2Cl)c1=O,21
4,COCc1ccc(C(=O)N2CCOCC2c2ccc(C)o2)cc1 (stereo unspecified),1.2
5,Cc1ccc(OCC(=O)Nc2ccc(S(C)(=O)=O)cc2)cc1C,59.4
6,CCN(CC)C(=O)[C@@H]1C[C@H](N)CN1c1noc(-c2ccccc2)n1,9.04
7,COc1cc(C)ccc1OCCC(=O)N1CCCC1Cn1cccn1 (stereo unspecified),52.7
8,CN1C[C@H](c2ccccc2)[C@H]2CN(C(=O)Cc3ccc(O)cc3)CC[C@H]21,27.35
9,CC(C)Oc1ccc(CNC(=O)NCc2ccncc2)cc1F,29.5
10,c1cnc(-c2noc(C3CN(Cc4ccc5c(c4)CCO5)C3)n2)cn1,58.5
11,Clc1ccc(-c2cnc(CNC3CCc4ncnn4C3)o2)cc1 (stereo unspecified),39.6
12,O=C1c2c(O)cc(O)cc2O[C@@H](c2ccc(O)cc2)[C@@H]1O,70.8
13,CN(C)c1nccc(C2CCCCN2Cc2cnn3cccnc23)n1 (stereo unspecified),-29.9
14,CN1CCCC[C@@H]2[C@H]1[C@@H](c1ccccc1)CCN2C(=O)c1ccccn1,20.8
15,COc1cc(N2C[C@@H]3COC[C@]3(COCc3ccccn3)C2)ncn1,68.4
16,Cn1nc(C2CCCN(Cc3ccc(F)cc3)C2)c2nccnc21 (stereo unspecified),43.6
17,Cc1cc(C)n(C2CN(CCC(=O)NCCc3ccccc3)C2)n1,36.3
18,Fc1ccc(C2CCCN2Cc2nc(Cc3ccccc3F)no2)cc1 (stereo unspecified),25.8
19,Cc1nc(C)n(CC2CCCN2CC(=O)Nc2ccncc2)n1 (stereo unspecified),25.4
20,c1cc(CNc2nnc(Cc3ccsc3)o2)cs1,-86.6
21,Cn1cc(C(=O)N2CCOc3ccccc32)ccc1=O,51.8
22,O=C(c1ccoc1)N1CC[C@@H](N2CCOCC2)[C@@H]1Cc1ccccc1,35.7
23,c1ccc(C(CNc2ncccn2)N2CCOCC2)nc1 (stereo unspecified),3.48

row,Structure (SMILES),INHIBITION [%]
1,COc1ccccc1-c1ccnc2nc(N3CCCCC3)[nH]c(=O)c12,23.4
2,Cc1nc(C2CCCNC2)nc2c1CCCN2Cc1ccccn1 (stereo unspecified),11.8
3,COCCc1noc(CN2CCCCC2Cn2cncn2)n1 (stereo unspecified),10.675
4,O=C(c1ccc[nH]1)N1CCn2cc(CN3CCCC3)nc2C1,18.8
5,CCN(CC(=O)NC(C)C)S(=O)(=O)N1CCCCCC1,-12.6
6,Cc1cc(C(=O)NS(C)(=O)=O)c(C)n1-c1ccccc1,37.9
7,CCC1CCCCN1CCNC(=O)N1CCN(Cc2ccon2)CC1 (stereo unspecified),50.8
8,CCN(CC(=O)NC)S(=O)(=O)c1cnc2c(c1)c(C)nn2C,12.7
9,c1ccc(Cc2nnc(CN3CCn4c(nnc4C4CC4)C3)o2)cc1,21.5
10,CN(C)C1CCN(C(=O)c2cc3c(s2)CCN3C(=O)C2CC2)CC1,49.1
11,Cc1cnc2c(S(=O)(=O)NC3CCS(=O)(=O)C3)cccc2c1 (stereo unspecified),10
12,CC(=O)Nn1ccc2c(nnc3c(-c4ccccc4)cnn32)c1=O,58.5
13,O=C(NC1CCOCC1)c1cccc(C2CCCNC2)c1 (stereo unspecified),27.7
14,Cc1cnn(CC2CCCN2C(=O)c2cnc(-c3ccco3)s2)c1 (stereo unspecified),15.5
15,CCNc1nc2cn(-c3cccc(OC)c3)c(=O)c-2c[nH]1,-76.4
16,Cc1cc(N(C)CCCn2cccn2)nc(-c2cccnc2)n1,-37.2
17,CC(=O)N1CCC(N[C@@H]2CC[C@@H]2NS(=O)(=O)c2cccnc2)CC1,46.9
18,c1cncc(-c2nnc(C3(c4ccc5c(c4)OCO5)CCOCC3)o2)c1,72.2
19,Cc1ccc(C(=O)N2[C@@H]3CC[C@H]2CC(=O)N(C)C3)c(=O)[nH]1,-1.85
20,CS(=O)(=O)c1cc(C(=O)NS(=O)(=O)Cc2ccc(F)cc2)ccc1Cl,37.7
21,FC(F)(F)c1nc(NC2CCCC2)c2ccccc2n1,88.4
22,Cc1n[nH]cc1C(=O)N1CCCC(n2nnc3cc(F)ccc32)C1 (stereo unspecified),21
23,O=C(c1ccccc1Cl)N1CCN(CCc2ccccn2)CC1,30

row,Structure (SMILES),INHIBITION [%]
1,CCCn1ccnc1CN1CC[C@@H](NC(=O)c2cccnc2)[C@H](O)C1,12.9
2,CN1CCN(CCOc2ccc(NC(=O)c3ccncc3)cc2)CC1,27
3,CC(C)N1CCC(Cc2cncc(-c3cc(F)ccc3C(=O)O)n2)CC1,41.2
4,CCCc1noc(CN2CCC(C(=O)Nc3cnn(CC)c3)CC2)n1,22.3
5,Brc1ccc(-c2nnc(CN(Cc3cccs3)CC3CCCO3)o2)s1 (stereo unspecified),90.2
6,CSc1ncc(CN(C)C(C)c2cccnc2)cn1 (stereo unspecified),-1.33
7,Cc1ccc(N2CCCC(N(C)c3nn4cc(C)nc4s3)C2)nn1 (stereo unspecified),-21.9
8,CN(C)C(c1ccccn1)C1CCC(CNC(=O)C2CCCC2)CC1 (stereo unspecified),14.6
9,Cc1cccc(CN2CCn3c(C(=O)N(C)C)cnc3C2)c1,50.9
10,CSCc1cc(F)ccc1CNC(=O)N1CCCC1,-110
11,CC1c2ncc(CNC(=O)C3CC3)n2CCN1Cc1nccs1 (stereo unspecified),-4.32
12,CSCc1cc(F)ccc1CNC(=O)N1CCCC(CO)C1 (stereo unspecified),78.3
13,O=C1O[C@@H]2CN(c3ccccn3)C[C@@H]2N1CCCc1ccc(F)cc1,86.7
14,Cc1nn(C)c2cn(CC(=O)N3CCc4ccccc4C3)nc12,8.49
15,CC(C)c1nnc2n1CCN(C(=O)Cc1csc(C(C)(C)C)n1)C2,1.35
16,c1ccc(NCc2cn3c(n2)CN(Cc2cccnc2)CC3)nc1,38.7
17,COc1cccc(C2CCN2C(=O)c2cc(C(C)C)on2)c1 (stereo unspecified),55.5
18,CCC1=N[C@@]2(CC[C@@H]3CN(Cc4ccc(F)cc4)C[C@@H]32)C(=O)N1C,62
19,OC(COCc1cccs1)CN1CCc2c(ncn2C2CC2)C1 (stereo unspecified),2.97
20,CN(Cc1nc(Cc2cccc(C(F)(F)F)c2)no1)CC1CCCCO1 (stereo unspecified),42.1
21,CCC1CN(CC(=O)NCCN2CCCCCC2)c2ccccc2S1 (stereo unspecified),0.87
22,c1cnc2c(c1)cc([C@H]1CCCO1)n2CCN1CCCCC1,35.3
23,CC1CCN(CCNC(=O)C(C)n2cncn2)CC1 (stereo unspecified),22.3

row,Structure (SMILES),INHIBITION [%]
1,CCCC(=O)N1CCCC(c2cc3cccnc3c(O)n2)C1 (stereo unspecified),25.8
2,CC(=O)N1CCCC(c2cccc(-n3ccnc3)n2)C1 (stereo unspecified),36.7
3,Cn1ccc2c(NC(=O)Cn3ncc4c(c3=O)CCCCC4)cccc21,6.29
4,CC(C)(C)c1ccc(S(=O)(=O)CCNC(=O)c2cnccn2)cc1,26.8
5,CN1CCOC(CN(C(=O)CCc2cnn(C)c2)c2nccs2)C1 (stereo unspecified),62.6
6,O=C(c1ccnnc1)N1CCO[C@H]2[C@H](Oc3cccnc3)CC[C@@H]21,13.7
7,Cn1cc(C2CCCN2Cc2csc(C(C)(C)C)n2)cn1 (stereo unspecified),55.9
8,CN(C)c1cc(CNC(=O)C2COc3ccccc3O2)ccn1 (stereo unspecified),2.45
9,NCCc1cn(Cc2ccccn2)c2ccccc12,-18.2
10,CN(C)C(=O)CN1CCOCC2(CCN(CC3CCOCC3)CC2)C1,34.9
11,Cc1ccc(NCc2ncc(C(C)(C)C)o2)c(Cl)c1,-26.2
12,Cc1nnc(SC2CCN(c3sccc3C#N)C2=O)[nH]1 (stereo unspecified),40.7
13,Cc1nc(-c2nnc[nH]2)sc1C(=O)N1CCCC1Cn1cccn1 (stereo unspecified),-1.45
14,Cn1cncc1CN1CCC2(CCCN2c2ncccn2)CC1,16.9
15,CN(Cc1ccc(C(N)=O)cc1)c1ccc(C(F)(F)F)cn1,1.79
16,NC(=O)CN1CCC(NC(=O)COCCOc2ccccc2)CC1,31.6
17,Cc1nnc(C(C)N(C)Cc2c(C)nn(-c3ccccc3)c2C)o1 (stereo unspecified),-10.8
18,CCN1CCC2(CCC(=O)N2Cc2cccc(C)n2)CC1,-6.77
19,N#CC1CCCN(S(=O)(=O)c2ccc(C(=O)NCC(F)F)cc2)C1 (stereo unspecified),49.2
20,O=C(Nc1ccc(F)c(F)c1)N1CCC2(CCC(=O)N(C3CC3)C2)CC1,36
21,CCc1ncc(C(=O)NCCNc2ccncc2)s1,23.4
22,CCCc1nc(CN2CCOC(Cn3cncn3)C2)cs1 (stereo unspecified),5.9
23,CN1CCC2(COCCN(Cc3ccc4c(c3)OCO4)C2)C1 (stereo unspecified),61.5

row,Structure (SMILES),INHIBITION [%]
1,c1cncc(OCC2CN(Cc3ccsc3)Cc3nccn3C2)c1 (stereo unspecified),39.2
2,CCc1ccc(NC(=O)N2C[C@@H]3C[C@H](C(=O)NC4CCC4)[C@H](C2)O3)cc1,-50
3,OC1CCCN(Cc2c(-c3ccco3)[nH]c3ncccc23)C1 (stereo unspecified),35.3
4,COc1c(CNCc2nnc3n2CCCCC3)c(C)nn1C,31.6
5,CN(C)C(=O)CN(C)C(=O)c1csc(Br)c1,-13.2
6,c1csc(CN2Cc3[nH]nc(COCC4CC4)c3C2)c1,46.7
7,Oc1ccc(-c2c(-c3ccccc3)ncn2C2CCNC2)cc1 (stereo unspecified),54.5
8,CCN1C(=O)CCC12CCCN(CCc1ccccc1)C2 (stereo unspecified),0.112
9,CCc1ccsc1C(=O)NC(C#N)CC (stereo unspecified),30.9
10,Cc1ncsc1C(=O)N(Cc1ccccc1)C1CC1,33.45
11,Cc1ccsc1CN1CCc2c(nc(N3CCCCC3C)[nH]c2=O)C1 (stereo unspecified),85.7
12,CCN(CC)S(=O)(=O)NCC1COc2ccccc2O1 (stereo unspecified),36.9
13,FC1(F)CCN(Cc2cccnc2)CC12CCN(c1cnccn1)C2 (stereo unspecified),-20.1
14,Cc1nc(CN2C(=O)C[C@H]3[C@H]2CCN3CC2CCOC2)cs1 (stereo partly specified),56.6
15,O=C(Nc1nc2c(s1)CN(S(=O)(=O)C1CC1)CC2)c1c(F)cccc1F,-45.9
16,Cc1ccc(CC(=O)N(CC2CN(C)CCO2)c2nccs2)cn1 (stereo unspecified),11.9
17,Cc1ccc(CN2C[C@@H]3CN(C(=O)c4cccn4C)C[C@@H]3C2)cc1,8.74
18,O=C(CSc1ncccn1)N1C[C@@H]2CC[C@H]1CN(Cc1ccncc1)C2,21.6
19,O=C(NCc1cccnc1N1CCCCC1)c1cccs1,7.12
